{"source": "PubChem BioAssay (NCATS)", "note": "Results filed as inconclusive are left out. Where a call stands in place of a potency, no number is given. Active and inactive are the calls of the source. The call rests on the fitted dose curve; in most records, active means well fitted inhibition curve with a large enough effect; inconclusive means small, poorly fitted or top-dose-only effect; inactive means no such curve, though single readings can be large or run the other way.", "data": [{"target": "Retinaldehyde dehydrogenase 3 (Homo sapiens) (UniProt P47895)", "assay": "qHTS for Inhibitors of the Aldehyde Dehydrogenase Family (ALDH1A3) Primary screen (AID 2061315)", "conditions": "ALDH inhibition qHTS; series mostly up to 56 µM", "values": [{"compound": "COc1cccc(CN2C(=O)c3ccccc3NC2c2ccc(OC)c(COc3ccc(NC(C)=O)cc3)c2)c1", "note": "(stereo not given)", "Potency": "inactive"}, {"compound": "FC(F)Oc1ccc(C2=Nn3c(nnc3-c3ccccc3C(F)(F)F)SC2)cc1OCC1CC1", "Potency": "inactive"}, {"compound": "Cc1[nH]c2ccccc2c1C1=C(NCCc2ccc(F)cc2)C(=O)N(C)C1=O", "Potency": "inactive"}, {"compound": "Cc1cc(NC(=O)c2ccc(NC(=O)Cc3ccc(Cl)c(Cl)c3)cc2)no1", "Potency": "inactive"}, {"compound": "N#Cc1nc(Nc2ccc3ccccc3c2)nc(NC2CCCC2)n1", "Potency": "inactive"}, {"compound": "O=S(=O)(c1ccccc1)N1CCN(c2nc(-c3ccc(Br)cc3)cs2)CC1", "Potency": "inactive"}, {"compound": "COc1ccc(C2Nc3ccccc3C(=O)N2Cc2ccccc2)cc1COc1ccc(NC(C)=O)cc1", "note": "(stereo not given)", "Potency": "inactive"}, {"compound": "O=C(c1cccs1)c1nonc1C(=O)c1cccs1", "Potency": "inactive"}, {"compound": "O=C(Nc1cncc(Cc2ccccc2)c1)c1ccc(-c2cccc([N+](=O)[O-])c2)o1", "Potency": "inactive"}, {"compound": "O=C(Nc1nc(-c2ccccc2)cs1)c1ccncc1NS(=O)(=O)c1ccc(Cl)cc1", "Potency": "inactive"}, {"compound": "COc1ccc(C2=Nn3c(nnc3-c3ccc(OC)cc3)SC2)cc1", "Potency": "inactive"}, {"compound": "COc1ccc(C2=Nn3c(nnc3-c3cccc(OC)c3OC)SC2)c(OC)c1", "Potency": "inactive"}, {"compound": "COc1ccc(C2Nc3ccccc3C(=O)N2Cc2ccccn2)cc1COc1ccc(NC(C)=O)cc1", "note": "(stereo not given)", "Potency": "inactive"}, {"compound": "CCCCN(C)C(=O)Cn1nc(-c2ccc(Cl)cc2)ccc1=O", "Potency": "inactive"}, {"compound": "O=C(Nc1nc(-c2ccccc2)cs1)c1ccncc1NS(=O)(=O)c1ccc2ccccc2c1", "Potency": "inactive"}, {"compound": "CCOC(=O)c1ccc(-n2cccc2/C=C2\\NC(=O)NC2=O)cc1", "Potency": "inactive"}, {"compound": "Cc1ccc(N[S+](=O)([O-])c2cc3c(cc2Cl)NC(=O)CO3)cc1Br", "Potency": "inactive"}, {"compound": "COc1ccc(C2=Nn3c(nnc3-c3cc(OC)ccc3OC)SC2)cc1", "Potency": "inactive"}, {"compound": "CN1CCN(c2ccc(Nc3nn4c(=O)c5ccccc5nc4s3)cc2)CC1", "Potency": "inactive"}, {"compound": "N#Cc1c(-c2ccc(Br)cc2)no[n+]1[O-]", "Potency": "inactive"}, {"compound": "O=C(NCCCCc1ccccc1)C1CCN(c2nc(-c3ccc(Br)cc3)cs2)CC1", "Potency": "inactive"}, {"compound": "O=C([C@H](Cc1ccc(O[S+](=O)([O-])c2cccnc2)cc1)N[S+](=O)([O-])c1ccccn1)N1CCN(c2ccccc2)CC1", "Potency": "inactive"}, {"compound": "Cc1cc(-c2nnc3n2CCCC3)c(C)n1-c1ccccc1", "Potency": "inactive"}]}, {"target": "Aldehyde dehydrogenase 1A1 (Homo sapiens) (UniProt P00352)", "assay": "qHTS for Inhibitors of the Aldehyde Dehydrogenase Family (ALDH1A1) Confirmatory screens (AID 2061316); further: nearly all actives have a fitted effect of over 65% in size; further: potency means the concentration at half of the fitted maximal effect", "conditions": "ALDH inhibition qHTS; series mostly up to 47.3 µM", "values": [{"compound": "Cc1ccnc(CC(=S)N2CCN(c3cccc(C(F)(F)F)c3)CC2)c1", "Potency": "10.1 µM (active)"}, {"compound": "O=C(CN1C(=O)N/C(=C\\c2cn(-c3cccc(C(=O)O)c3)cn2)C1=O)Nc1ccccc1Cl", "Potency": "inactive"}, {"compound": "Cc1cc(-c2nnc3n2CCCCC3)c(C)n1-c1ccc(Cl)c(Cl)c1", "Potency": "14.2 µM (active)"}, {"compound": "FC(F)(F)c1ccc(-c2ccc(CNc3nc(-c4ccccc4C(F)(F)F)nc4ccccc34)cc2)cn1", "Potency": "7.98 µM (active)"}, {"compound": "O=[S+]([O-])(Nc1ccc(-c2nc3ccccc3[nH]2)cc1)c1ccc2c(c1)OCO2", "Potency": "inactive"}, {"compound": "Cc1cc(C)nc(NC(=S)N2CC3CN(c4ncc(C(F)(F)F)cc4Cl)CC3C2)c1", "note": "(stereo not given)", "Potency": "12.7 µM (active)"}, {"compound": "FC(F)Oc1ccc(C2=Nn3c(nnc3-c3ccccc3C(F)(F)F)SC2)cc1OCC1CC1", "Potency": "inactive"}, {"compound": "O=S(=O)(c1ccccc1)N1CCN(c2nc(-c3ccc(Br)cc3)cs2)CC1", "Potency": "10.1 µM (active)"}, {"compound": "O=C(Nc1cncc(Cc2ccccc2)c1)c1ccc(-c2cccc([N+](=O)[O-])c2)o1", "Potency": "3.18 µM (active)"}, {"compound": "COc1ccc(C2=Nn3c(nnc3-c3ccc(OC)cc3)SC2)cc1", "Potency": "inactive"}, {"compound": "COc1ccc(C2=Nn3c(nnc3-c3cccc(OC)c3OC)SC2)c(OC)c1", "Potency": "inactive"}, {"compound": "O=C(Nc1nc(-c2ccccc2)cs1)c1ccncc1NS(=O)(=O)c1ccc2ccccc2c1", "Potency": "8.96 µM (active)"}, {"compound": "COc1ccc(C2=Nn3c(nnc3-c3cc(OC)ccc3OC)SC2)cc1", "Potency": "14.2 µM (active)"}, {"compound": "CN1CCN(c2ccc(Nc3nn4c(=O)c5ccccc5nc4s3)cc2)CC1", "Potency": "12.7 µM (active)"}, {"compound": "O=C(NCCCCc1ccccc1)C1CCN(c2nc(-c3ccc(Br)cc3)cs2)CC1", "Potency": "8.96 µM (active)"}, {"compound": "O=C([C@H](Cc1ccc(O[S+](=O)([O-])c2cccnc2)cc1)N[S+](=O)([O-])c1ccccn1)N1CCN(c2ccccc2)CC1", "Potency": "5.04 µM (active)"}, {"compound": "Cc1cc(-c2nnc3n2CCCC3)c(C)n1-c1ccccc1", "Potency": "11.3 µM (active)"}]}]}
